We go through 33 compounds from PubChem BioAssay AID720706 (Broad Institute, 2013).

The campaign covered roughly 350,000 compounds. About 5,500 (1.6%) were called active. This is one part of a sample in which actives are shown more often than they occur.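 How the source made its calls: active means significant combined selectivity score with lowered wild-type GFP, culture density cut under 30%, mutant RFP and density less affected; inactive means any of these conditions unmet.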

This experiment can be described thus: reduced GFP signal of wild-type E. coli, primary screen, bacterial rRNA inhibitor project, GFP/RFP fluorescence, OD600, single point (AID 720706). The conditions noted are these: E. coli WT GFP vs humanized-ribosome RFP mutants, 24 h; GFP signal change (wild-type ribosome): stronger effect = lower value, DMSO median 0, no signal -100; OD600 change: measured here: OD600 growth, DMSO median 0, no signal -100; RFP signal change: measured here: RFP humanized mutant strains, DMSO median 0, no signal -100, concentration not given here.
With `CCNC(=O)[C@H]1[C@H](CO)[C@H]2Cn3c(cccc3=O)[C@@H]1N2Cc1cc(F)ccc1F`, the GFP signal change (wild-type ribosome) was 0.156% (inactive), the OD600 change is 3.74% and the RFP signal change amounted to 1%.

Take `C[C@H]1CCCCO[C@@H](CN(C)C(=O)Nc2cccc3ccccc23)[C@@H](C)CN([C@@H](C)CO)C(=O)c2cc(NS(=O)(=O)c3cn(C)cn3)ccc2O1`: the GFP signal change (wild-type ribosome) was 0.08% (inactive), the OD600 change turned out to be -14.1% and the RFP signal change was 8.18%.

On to `COc1ccc(Br)cc1CN1CCN(C(=O)c2cccc(OC)c2OC)CC1`, for which the GFP signal change (wild-type ribosome) is -28.2% (active), the OD600 change is -11.8% and the RFP signal change worked out at 1.29%.

As to `CC1CN(C(=S)Nc2ccc(Br)cc2Cl)CC(C)O1` (configuration not stated), the GFP signal change (wild-type ribosome) is 0.789% (inactive), the OD600 change amounted to 0.865% and the RFP signal change is -2.8%.

As to `CC(C)NC(=O)N1[C@H](C(=O)N2CCc3ccccc3C2)[C@@H](CO)[C@@H]2Cn3c(cccc3=O)[C@@H]21`, the GFP signal change (wild-type ribosome) was -0.919% (inactive), the OD600 change amounted to -4.45% and the RFP signal change is -2.12%.

As to `CO[C@H]1CN(C)C(=O)c2ccc(NC(=O)C3CC3)cc2OC[C@H](C)N(C(=O)CN2CCOCC2)C[C@@H]1C`, the GFP signal change (wild-type ribosome) is 2.07% (inactive), the OD600 change is 1.32% and the RFP signal change is -3.59%.

With `CC(CC(=O)O)C(=O)c1ccc(Cl)c([N+](=O)[O-])c1` (configuration not stated), the GFP signal change (wild-type ribosome) is 10.7% (inactive), the OD600 change is 9.82% and the RFP signal change is -3.76%.

With `CCNC(=O)[C@@H]1[C@@H](CO)[C@@H]2Cn3c(ccc(-c4ccncc4)c3=O)[C@@H]2N1Cc1cc(F)ccc1F`, the GFP signal change (wild-type ribosome) is 2.37% (inactive), the OD600 change is 8.82% and the RFP signal change worked out at 1.07%.

As to `CCC(=O)N1[C@@H](CO)[C@@H](c2ccccc2)C12CN(C(=O)c1cnccn1)C2`, the GFP signal change (wild-type ribosome) is -1.97% (inactive), the OD600 change was -9.38% and the RFP signal change was 1.42%.

As for `CC(C)(C)NC(=O)NC(=O)COC(=O)Cc1ccc(Cl)cc1Cl`, the GFP signal change (wild-type ribosome) is -19.2% (active), the OD600 change was -0.7% and the RFP signal change was found to be -0.643%.

As for `C[C@@H]1CN([C@@H](C)CO)C(=O)c2cc(NS(=O)(=O)c3cn(C)cn3)ccc2O[C@@H]1CN(C)Cc1ccc(C(=O)Nc2ccccc2N)cc1`, the GFP signal change (wild-type ribosome) was 5.78% (inactive), the OD600 change was 6.33% and the RFP signal change turned out to be 3.25%.

On to `C=CCn1c(CCc2ccc(OC(C)C)cc2)n[nH]c1=S`, for which the GFP signal change (wild-type ribosome) was -0.285% (inactive), the OD600 change is -0.525% and the RFP signal change was 1.11%.

Consider `CCOC(=O)c1c(N)sc2c1CCCC2=O`, for which the GFP signal change (wild-type ribosome) is 1.16% (inactive), the OD600 change was found to be -0.897% and the RFP signal change was -0.662%.

In the case of `O=C(NNC(=S)Nc1ccc(Br)cc1Cl)c1ccco1`, the GFP signal change (wild-type ribosome) is -55.5% (inactive), the OD600 change was -76.6% and the RFP signal change turned out to be -26.1%.

Take `Cc1ccc(-c2csc(NC(=O)C3=COCCO3)n2)cc1C`: the GFP signal change (wild-type ribosome) is -32% (inactive), the OD600 change was -55.4% and the RFP signal change is 17.9%.

With `Cn1cnc(CCNC(=O)C[C@@H]2CC[C@H]3[C@@H](COC[C@@H](O)CN3C(=O)Nc3ccc(Cl)cc3)O2)c1`, the GFP signal change (wild-type ribosome) is -23.1% (inactive), the OD600 change stood at -23.2% and the RFP signal change was -3.05%.

For the compound `CC(C)CNc1ncnc2c1cnn2Cc1ccc(Cl)cc1`, the GFP signal change (wild-type ribosome) was -36.1% (active), the OD600 change is -17.1% and the RFP signal change is -0.858%.

Consider `CN(Cc1ccccc1)C(=O)C1CCCN(c2ncnc3c2nc2n3CCCCC2)C1` (configuration not stated), for which the GFP signal change (wild-type ribosome) is -30.8% (active), the OD600 change is -19.4% and the RFP signal change is -2.82%.

Regarding `CN(C(=O)CN1C(=O)/C(=C/c2ccc(Cl)cc2)SC1=S)C1CCS(=O)(=O)C1` (configuration not stated), the GFP signal change (wild-type ribosome) is 15.8% (inactive), the OD600 change was 11% and the RFP signal change worked out at 0.337%.

For the compound `C[C@H]1CCCCO[C@H](CN(C)S(=O)(=O)c2ccc(Cl)cc2)[C@@H](C)CN([C@@H](C)CO)C(=O)c2cc(NC(=O)Nc3ccc4c(c3)OCO4)ccc2O1`, the GFP signal change (wild-type ribosome) is 2.33% (inactive), the OD600 change was found to be 1.85% and the RFP signal change was -3.19%.

As for `Cc1ccc(C)c(NC(=O)c2ccc3nccnc3c2)c1`, the GFP signal change (wild-type ribosome) is 4.03% (inactive), the OD600 change was 7.77% and the RFP signal change amounted to -0.371%.

Regarding `CC(=O)N1CCC(N(C(=O)Nc2ccc(Cl)cc2)C(C)C)CC1`, the GFP signal change (wild-type ribosome) was -25.5% (active), the OD600 change was -18% and the RFP signal change is -0.55%.

As for `CC(C)(C)[S@@](=O)N1Cc2cc(C(=O)O)nc(-c3cccc(-c4cccc(F)c4)c3)c2[C@H]1CCO`, the GFP signal change (wild-type ribosome) is 4.83% (inactive), the OD600 change was 5.04% and the RFP signal change is 0.24%.

With `Cc1ccc(/C(N)=N/OC(=O)COc2ccc(Cl)c(C)c2)cc1`, the GFP signal change (wild-type ribosome) is 6.91% (inactive), the OD600 change worked out at 1.73% and the RFP signal change was -7.27%.

With `Cc1onc(-c2ccccc2Cl)c1C(=O)OCc1nnc(-c2ccccc2)o1`, the GFP signal change (wild-type ribosome) is -1.78% (inactive), the OD600 change is -40.3% and the RFP signal change was -4.01%.

Turning to `Cc1onc(-c2ccccc2Cl)c1C(=O)OCC(=O)c1ccccc1`, the GFP signal change (wild-type ribosome) is -21.5% (active), the OD600 change was 3.35% and the RFP signal change turned out to be -2.14%.

As to `O=C(Nc1ccccc1)N1CCCCN2[C@H](CO)[C@@H](c3ccc(-c4ccccc4F)cc3)[C@H]2C1`, the GFP signal change (wild-type ribosome) is -59.5% (inactive), the OD600 change was -71.8% and the RFP signal change is -17.2%.

As for `Cc1cc(C)n(S(=O)(=O)c2cccc([N+](=O)[O-])c2)n1`, the GFP signal change (wild-type ribosome) is 5.54% (inactive), the OD600 change is 9.05% and the RFP signal change was 1.61%.

`O=C(NCc1nnc(SCC(=O)N2CCCCCC2)o1)c1ccc(F)cc1`: the GFP signal change (wild-type ribosome) was 3.73% (inactive), the OD600 change amounted to 9.68% and the RFP signal change is 2.77%.

For `C=CCNC(=S)N1CCc2[nH]c3ccccc3c2C1`, the GFP signal change (wild-type ribosome) is 1.71% (inactive), the OD600 change was -2.66% and the RFP signal change was 1.19%.

Take `CCC(=O)N(C)C[C@@H]1Oc2ncc(-c3ccccc3OC)cc2C(=O)N([C@@H](C)CO)C[C@@H]1C`: the GFP signal change (wild-type ribosome) is -1.63% (inactive), the OD600 change amounted to 0.66% and the RFP signal change is 1.16%.

As to `CC(CC(=O)N1CCN(S(=O)(=O)c2ccccc2)CC1)n1cncn1` (configuration not stated), the GFP signal change (wild-type ribosome) was 5.03% (inactive), the OD600 change amounted to 0.845% and the RFP signal change is -1.68%.

Take `Cc1nn(-c2ccc(F)cc2)c(Cl)c1/C=C(/CCC(=O)O)c1nc2ccccc2s1`: the GFP signal change (wild-type ribosome) was -52.2% (inactive), the OD600 change is -75.8% and the RFP signal change was -17.8%.
